{"source": "PubChem BioAssay AID588579", "about": "(National Center for Advancing Translational Sciences (NCATS), 2011)", "note": "Hit rate of the full screen: of about 400,000 compounds, about 2,200 (0.55%) were called active. Entries that show only a call come without a potency. Roughly 1% stayed inconclusive and do not appear here. The full list was thinned out, with actives kept by preference. A number with no mark means an inactive call. The call rests on the fitted dose curve; in most records, active means well fitted inhibition curve with a large enough effect; inconclusive means small, poorly fitted or top-dose-only effect, or another doubt; inactive means no such curve, though single readings can be large or run the other way. Potency means the concentration at half of the fitted maximal effect.", "data": [{"target": "DNA polymerase kappa (Homo sapiens) (UniProt Q9UBT6)", "sequence (Q9UBT6 whole entry, looked up)": "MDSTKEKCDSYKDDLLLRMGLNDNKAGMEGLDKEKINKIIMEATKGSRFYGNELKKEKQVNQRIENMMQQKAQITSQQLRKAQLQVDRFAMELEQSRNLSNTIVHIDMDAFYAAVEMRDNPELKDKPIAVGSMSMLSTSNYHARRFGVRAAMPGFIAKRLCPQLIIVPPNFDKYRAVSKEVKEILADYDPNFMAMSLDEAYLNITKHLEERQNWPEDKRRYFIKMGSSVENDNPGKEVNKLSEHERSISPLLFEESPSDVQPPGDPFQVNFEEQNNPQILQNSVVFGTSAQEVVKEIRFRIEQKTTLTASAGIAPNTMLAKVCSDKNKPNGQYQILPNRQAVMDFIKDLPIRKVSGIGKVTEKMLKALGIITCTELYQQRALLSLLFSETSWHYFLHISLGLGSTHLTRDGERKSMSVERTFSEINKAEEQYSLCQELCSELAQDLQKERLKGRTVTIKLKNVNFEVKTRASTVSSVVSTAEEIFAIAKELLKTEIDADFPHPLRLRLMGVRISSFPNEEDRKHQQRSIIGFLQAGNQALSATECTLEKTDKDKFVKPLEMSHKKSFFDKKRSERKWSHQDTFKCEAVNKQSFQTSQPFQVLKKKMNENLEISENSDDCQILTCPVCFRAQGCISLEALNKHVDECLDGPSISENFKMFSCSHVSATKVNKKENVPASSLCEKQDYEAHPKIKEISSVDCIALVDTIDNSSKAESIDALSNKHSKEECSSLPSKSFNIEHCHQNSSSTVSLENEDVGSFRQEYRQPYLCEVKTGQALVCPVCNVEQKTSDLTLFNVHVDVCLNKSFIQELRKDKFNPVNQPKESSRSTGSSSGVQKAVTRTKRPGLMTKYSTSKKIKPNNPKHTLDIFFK", "experiment": "qHTS for Inhibitors of Polymerase Kappa", "settings": "purified Pol kappa, fluorescent DNA synthesis assay, 10 min; series mostly up to 107 µM", "method_in_brief": "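50 nM final substrate added after 15 min RT preincubation of 10 nM Pol kappa with compound; fluorescence read at 0 and 10 min.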", "values": [{"smiles": "COc1cccc(N2CC(NC(=O)/C=C\\c3ccccc3)CC2=O)c1", "note": "(stereo not drawn)", "Potency": "inactive"}, {"smiles": "CC(=O)c1ccc(S(=O)(=O)N2CCN(C(=O)/C=C/c3ccc4ccccc4n3)CC2)cc1", "Potency": "79.4 µM (active)"}, {"smiles": "Nc1ncn(C2OC(CO)C(O)C2O)c(=O)n1", "note": "(stereo not drawn)", "Potency": "inactive"}, {"smiles": "Cc1cc(C)c2nc(SCC(=O)N(C)C3CCS(=O)(=O)C3)cc(C)c2c1", "note": "(stereo not drawn)", "Potency": "inactive"}, {"smiles": "O=C(c1cnccn1)N1CCC2(CCCN(Cc3ccccc3)C2)CC1", "Potency": "inactive"}, {"smiles": "C=C(C)C1CC=C(C)C(O)C1", "note": "(stereo not drawn)", "Potency": "inactive"}, {"smiles": "COc1ccccc1C(=O)NC(=O)COC(=O)c1ccco1", "Potency": "inactive"}, {"smiles": "CC(C)C1=CC2=CC[C@@H]3[C@](C)(CO)CCC[C@]3(C)C2CC1", "note": "(stereo partly drawn)", "Potency": "inactive"}, {"smiles": "Cc1cc(C(=O)OCC(=O)NCc2ccco2)c(C)n1-c1ccccc1", "Potency": "79.4 µM (active)"}, {"smiles": "COCCn1c(=O)c(CCc2ccccc2)nc2cncnc21", "Potency": "inactive"}, {"smiles": "CCc1ccc(NC(=O)C2CCCN2S(=O)(=O)c2ccc3nc(-c4ccccc4)[nH]c3c2)cc1", "note": "(stereo not drawn)", "Potency": "89.1 µM (active)"}, {"smiles": "COCCNC(=O)Nc1ccc2nc(-c3ccco3)c(-c3ccco3)nc2c1", "Potency": "3.16 µM (active)"}, {"smiles": "O=C(CSC(=S)N1CCCCC1)c1c(F)cccc1F", "Potency": "inactive"}, {"smiles": "CN(C(=O)CSc1nnc(NC(=O)Nc2ccccc2)s1)c1ccccc1", "Potency": "inactive"}, {"smiles": "CC(=O)Nc1ccc(S(=O)(=O)NC2(C(F)(F)F)C(=O)NC(C)=C2C#N)cc1", "note": "(stereo not drawn)", "Potency": "79.4 µM (active)"}, {"smiles": "CC(=O)c1ccc(NC(=O)CSc2nnc(NC(=O)Nc3ccccc3)s2)cc1", "Potency": "inactive"}, {"smiles": "O=C(O)c1ccc(/C=C2/SC(=S)N(c3cccc(C(F)(F)F)c3)C2=O)cc1", "activity, negative = inhibition": "-8.36% [at 12 µM]"}, {"smiles": "COc1ccc(Cl)cc1NC(=O)CCS(=O)(=O)c1ccc(Br)cc1", "Potency": "79.4 µM (active)"}, {"smiles": "COc1ccc2[nH]cc(CCNc3nc(-c4cccc(NS(C)(=O)=O)c4)nc4ccccc34)c2c1", "Potency": "inactive"}, {"smiles": "NC(=O)C(=O)N/N=C/c1ccc([N+](=O)[O-])o1", "Potency": "inactive"}, {"smiles": "Cc1c(CCO)sc[n+]1CC(=O)c1ccc2ccccc2c1", "Potency": "inactive"}, {"smiles": "COc1ccc(/C=C/c2ccnc3ccccc23)cc1OC", "Potency": "inactive"}, {"smiles": "O=C(c1ccc(CS(=O)(=O)c2ccccc2)o1)N1CCN(c2ccccc2)CC1", "Potency": "79.4 µM (active)"}, {"smiles": "O=c1c(-c2ccc3c(c2)OCCO3)c(C(F)(F)F)oc2cc(O)cc(O)c12", "Potency": "inactive"}, {"smiles": "CCc1c2c(nc3ccc(O)cc13)-c1cc3c(c(=O)n1C2)COC(=O)[C@]3(O)CC", "Potency": "inactive"}, {"smiles": "O=C(c1cc(C(F)(F)F)cc(C(F)(F)F)c1)N1CCC2(CCCN(c3ccccn3)C2)CC1", "Potency": "inactive"}, {"smiles": "O=C(Nc1ccc2nc(SCCOc3ccccc3)sc2c1)c1ccco1", "Potency": "inactive"}, {"smiles": "C=CCC1CCC(=O)N2CCCC12", "note": "(stereo not drawn)", "Potency": "inactive"}]}]}
